# Legend:
# Test in all cases: PBM binding z-score (relative to random genomic background probes); higher = stronger binding; sequences stand for … in GC…GCGATTGACAGCGTAGAATGAAGG
# [1] = test system: FXR:RXRa (NR concentration 270 nM, RXRa partner concentration 90 nM)
# Procedure, shortened: (§1)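 Scanned fluorescence from custom Agilent 4×180K protein-binding microarrays was regression-normalized. Binding z-scores use random background probes as reference. Ligand-free nuclear receptor dimers were incubated on the arrays for 1 h and detected with antibodies against each partner (one per run).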
# [2] = test system: LXRa:RXRa (NR concentration 270 nM, RXRa partner concentration 90 nM)
# Procedure, shortened: as §1
# [3] = test system: LXRa homodimer (NR concentration 270 nM)
# Procedure, shortened: as §1
# [4] = test system: LXRb:RXRa (NR concentration 270 nM, RXRa partner concentration 90 nM)
# Procedure, shortened: as §1
# [5] = test system: LXRb homodimer (NR concentration 270 nM)
# Procedure, shortened: as §1
# [6] = test system: PPARa:RXRa (NR concentration 270 nM, RXRa partner concentration 90 nM)
# Procedure, shortened: as §1
# [7] = test system: PPARg:RXRa (NR concentration 180 nM, RXRa partner concentration 90 nM)
# Procedure, shortened: as §1
# [8] = test system: PPARg:RXRa 270nM:90nM, anti-RXR (NR concentration 270 nM, RXRa partner concentration 90 nM)
# Procedure, shortened: as §1
# [9] = test system: PPARg:RXRa 30nM:10nM, anti-RXR (NR concentration 30 nM, RXRa partner concentration 10 nM)
# Procedure, shortened: as §1
# [10] = test system: PPARg:RXRa 90nM:30nM, anti-RXR (NR concentration 90 nM, RXRa partner concentration 30 nM)
# Procedure, shortened: as §1
# [11] = test system: PPARg:RXRa DBDmut IVT, anti-RXR (DBD mutation: RXRa K156A/R161A, NR concentration 270 nM, RXRa partner concentration 90 nM)
# Procedure, shortened: as §1
# [12] = test system: PPARg:RXRa IVT, anti-PPARg (NR concentration 270 nM, RXRa partner concentration 90 nM)
# Procedure, shortened: as §1
# [13] = test system: PPARg DBDmut:RXRa IVT, anti-PPARg (DBD mutation: PPARg1 K132A/R137A, NR concentration 270 nM, RXRa partner concentration 90 nM)
# Procedure, shortened: as §1
# [14] = test system: PPARg DBDmut IVT, anti-PPARg (DBD mutation: PPARg1 K132A/R137A, NR concentration 270 nM)
# Procedure, shortened: as §1
# [15] = test system: PPARg homodimer (NR concentration 180 nM)
# Procedure, shortened: as §1
# [16] = test system: PXR:RXRa (NR concentration 270 nM, RXRa partner concentration 90 nM)
# Procedure, shortened: as §1
# [17] = test system: PXR homodimer (NR concentration 270 nM)
# Procedure, shortened: as §1
# [18] = test system: RARa:RXR (NR concentration 270 nM, RXRa partner concentration 90 nM)
# Procedure, shortened: as §1
# [19] = test system: RARa homodimer (NR concentration 270 nM)
# Procedure, shortened: as §1
# [20] = test system: RARb:RXRa (NR concentration 270 nM, RXRa partner concentration 90 nM)
# Procedure, shortened: as §1
Sequence,PBM binding z-score [1],PBM binding z-score [2],PBM binding z-score [3],PBM binding z-score [4],PBM binding z-score [5],PBM binding z-score [6],PBM binding z-score [7],PBM binding z-score [8],PBM binding z-score [9],PBM binding z-score [10],PBM binding z-score [11],PBM binding z-score [12],PBM binding z-score [13],PBM binding z-score [14],PBM binding z-score [15],PBM binding z-score [16],PBM binding z-score [17],PBM binding z-score [18],PBM binding z-score [19],PBM binding z-score [20]
TGAATGAGGTTAAAGCTCAGGGAACGTGGCGTCG,2.94,1.92,-0.466,0.894,-0.222,3.6,2.86,4,2.09,3.82,2.25,2.59,-0.0715,0.871,0.0932,1.07,-0.806,1.84,-0.696,1.78
TCATATAGGTAAAGGTGAACGTCGAACGATATGA,1.01,1.27,-0.125,1.25,-0.0636,3.18,4.94,4.76,4.7,5.08,3.97,4.38,1.68,1.19,1.37,0.966,0.23,1.74,0.665,2.09
CAAACTACGTCAAAGGTCAAAGTCGAGCCAACCA,5.96,6.21,4.83,5.68,2.75,6.18,8.64,7.97,6.79,8.59,0.954,3.98,7.78,3.09,4.03,5.6,1.77,6.64,2.88,4.73
CCTAGTTGGTCAGGAGGTCAGACACCGGATATGA,2.18,2.3,0.868,2.16,0.128,3.04,2.05,2.35,0.691,1.69,1.06,2.24,0.271,0.265,2.85,2.7,0.934,3.13,1.66,2.92
CCGTCTGGGGCAGAAAGGTTACCATACCATCCGG,0.119,0.206,-0.115,0.58,-1.19,1.64,0.9,1.95,0.171,0.988,0.505,0.764,-1.18,-1.86,0.553,0.821,-0.115,1.51,-0.0366,1.54
ACTAGCAAGCCAAGGGTCACTCAAGATTAGTCCG,2.21,2.75,0.27,2.66,-0.201,3.53,3.39,4.44,2.1,4.11,-0.0877,1.46,-0.235,-0.0767,1.68,3.01,0.0127,3.79,0.419,3.11
ATCTCTAGGTAAAAGTTCAGTGAATCCCGAGGAT,0.943,1.4,1.16,1.12,0.841,4.11,8.09,7.52,8.83,8.39,1.99,3.82,1.42,1.8,1.4,2.14,1.95,1.64,0.604,2.42
CCTACTGGGCCATTCAGACGTCATTGATCATATG,-0.301,-0.532,-0.873,-0.449,-0.437,0.168,0.616,0.206,0.0211,0.147,4.26,3.42,0.223,0.732,-0.0853,-0.71,-0.506,-0.696,-0.0635,-0.11
TCTGCTAGGTCAGCGATGGTCAGCTAATCTGCTA,1.17,0.657,-0.944,0.271,-0.838,1.66,0.772,1.62,1.56,1.29,3.18,3.05,-0.711,-0.258,0.723,0.17,-1.61,1.31,-1.26,3.33
CCTTACGGGTCACTCCAGGTGATAGCATCGGAGT,5.24,5.98,0.158,3.34,-0.0681,4.26,3.57,3.66,1.31,2.64,2.72,3.72,-0.0866,-0.18,1.04,3.75,0.145,3.53,0.42,3.51
CGTTAAAGTTCAACTAAGGTAACGTAAAGCACGC,7.01,6.26,4.48,4.01,1.89,4.8,3.71,4.36,1.66,3.27,0.607,1.7,1.25,1.18,2.84,5.26,3.31,3.9,1.26,5.17
TCCTGTAGATCAACAGGAGGTTAAGAAAGATCGA,-0.0851,1.1,0.0543,0.973,-0.977,1.28,-0.00253,1.25,2.01,1.49,0.771,0.245,-0.0559,0.308,0.0427,0.654,-0.17,1.02,-0.715,0.535
AATACAGGGTCATCGTATGCCAGAGTACGCACAG,7.33,5.98,1.87,4.34,1.25,5.64,6.62,5.86,2.88,4.57,2.86,4.36,4.37,2.02,2.61,4.31,0.464,5.23,0.493,4.21
ATCTCTAGGTAAAGAGAGTTCAGTGAATGCAAAT,0.502,4.09,1.76,1.41,0.27,1.34,0.263,0.567,0.0587,0.356,2.17,1.38,0.459,0.197,0.502,3.71,3.18,0.79,0.685,1.16

# From the supplement of paper PMC6555819
